Screens from PubChem.
BAZ2B inh: qHTS Assay for Inhibitors of BAZ2B; Bromodomain adjacent to zinc finger domain protein 2B (Homo sapiens), Q9UIF8; AlphaScreen BAZ2B-H3K14Ac peptide displacement; Potency, µM (titrated, usually from 114 µM), for the others: top-dose activity change, negative = inhibition, actives largely listed as inhibitors; hit rate 4.4% among 360,000; further: on the % scale 0 is the no-effect control and ±100 the full control effect; nearly all actives have a fitted effect of over 60% in size
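In this displacement format the biotinylated H3(5-23) peptide acetylated at Lys14 serves as ligand at 50 nM, with BAZ2B at 50 nM in PBS pH 7.4 containing 0.01% Tween-20. Donor and acceptor beads are 10 ug/mL final.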
L3MBTL1 block: qHTS Assay for the Inhibitors of L3MBTL1; Lethal(3)malignant brain tumor-like protein 1 (Homo sapiens), Q9Y468; AlphaScreen L3MBTL1–H3K9me1 peptide binding; Potency, µM (titrated, usually from 57.1 µM), without a hit: top-dose activity, negative = inhibition, most hits filed as inhibitors; hit rate 0.66% among 230,000; AID 485360, 2010; further: on the % scale 0 is the no-effect control and ±100 the full control effect; nearly all actives have a fitted effect of over 60% in size
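L3MBTL1 50 nM + b-AHA-H3(1-15)K9me1 75 nM, 30 min RT; compound added, 30 min RT; streptavidin donor/Ni-chelate acceptor beads 10 ug/mL each final, 30 min RT dark; AlphaScreen read.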
JMJD2A Tudor inh: qHTS Assay for Inhibitors of JMJD2A-Tudor Domain | Lysine-specific demethylase 4A (Homo sapiens), O75164 | hit rate 4.4% among 390,000 | AID 504339, 2011 | AlphaScreen JMJD2A-Tudor / H3K4me3 peptide binding | Potency, µM (top dose mostly 114 µM), inactives show top-dose activity change, negative = inhibition, actives largely listed as inhibitors; further: on the % scale 0 is the no-effect control and ±100 the full control effect; nearly all actives have a fitted effect of over 50% in size
Sfp inh: qHTS Assay for Inhibitors of Bacillus subtilis Sfp phosphopantetheinyl transferase (PPTase); 4'-phosphopantetheinyl transferase ffp (Bacillus subtilis), Q9F4F7; hit rate 3.5% among 310,000; AID 1490, 2009; Biochemical Sfp PPTase activity, qHTS; Potency, µM, for inactives: largest response in the series, negative = inhibition, most hits filed as inhibitors;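 further: the enzyme is Sfp with the accession as filed and its product quenches rhodamine fluorescence; 0% = enzyme reaction without inhibitor and -100% = no enzyme wells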
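With Hepes-Na pH 7.6 buffer containing 10 mM MgCl2, Sfp (15 nM) modified BHQ-2-YbbR (12.5 uM) using rhodamine-CoA (5 uM). Two reads 30 minutes apart at 525/598 nm yielded each well's rate.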
G9a block: qHTS Assay for Inhibitors of Histone Lysine Methyltransferase G9a; G9a H3K9 monomethylation, AlphaScreen, 2 h; Potency, µM (series often up to 102 µM), for the others: at the highest dose activity, negative = inhibition, most hits filed as inhibitors; hit rate 8.8% among 350,000; further: on the % scale 0 is the no-effect control and ±100 the full control effect; nearly all actives have a fitted effect of over 75% in size
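AlphaScreen read-out: biotin-H3K9 peptide (500 nM) methylation by 20 nM enzyme with 20 uM SAM, 2 h at room temperature after 15 min compound preincubation; anti-monomethyl H3K9 antibody plus donor/acceptor beads, 10 min dark.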
HP1b chromo inh: HTS for Inhibitors of HP1-beta Chromodomain Interactions with Methylated Histone Tails; AlphaScreen HP1-beta / biotin-H3K9me3 peptide binding; Potency, µM (doses to about 114 µM), for the others: at the top dose activity change, negative = inhibition, actives largely listed as inhibitors; hit rate 0.56% among 390,000; AID 540317, 2011; further: nearly all actives have a fitted effect of over 70% in size
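AlphaScreen: HP1-beta (50 nM) preformed 30 min with biotin-H3(1-18)K9me3 peptide (50 nM) in PBS pH 7.4, 0.01% Tween-20. Compound added for 30 min at RT, then streptavidin donor/nickel chelate acceptor beads (10 ug/mL) for 30 min.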
Active calls of the source: *; ? = inconclusive; . = no result given; ! = repeats disagree; [ ] = another dose, or the depositor's remark. Rows were chosen to be rich in hits. Some 12% of all compounds tested hit in one or more screens of this group. The call rests on the fitted dose curve; in most records, active means well fitted curve in the direction sought with a large enough effect; inconclusive means small, poorly fitted or top-dose-only effect, or another doubt; inactive means no such curve, though single readings can be large; an effect the other way counts as inactive or inconclusive. Potency means the concentration at half of the fitted maximal effect.

SMILES	BAZ2B inh	L3MBTL1 block	JMJD2A Tudor inh	Sfp inh	G9a block	HP1b chromo inh
O=S(=O)(c1ccc(NC(=S)N2CCN(c3ccc(O)cc3)CC2)cc1)N1CCOCC1	.	.	?	-18%	20µM*	-30%
Cn1c(O)c(N=Nc2nc(-c3ccccc3)cs2)c2ccccc21	?	-10%	?	56µM*	?	-17%
CC(C)=NOCc1ccc(-c2cn([C@@H]3COC[C@@H]3O)nn2)cc1	.	.	.	14µM*	.	.
CCn1cc(S(=O)(=O)c2cc(C)cc(C)c2)c(=O)c2cc(F)c(N3CCCCC3)cc21	-10%	.	-17%	.	-2%[59 µM]	25%
C=CCn1c(COc2ccc(Cl)cc2)nnc1SCc1ccc(C#N)cc1	3%	5%	?	2%	28µM*	59%
CCn1cc2nc(SCC(=O)Nc3cc(OC)ccc3OC)n(Cc3ccc(Cl)cc3)c(=O)c2n1	-12%	.	-26%	.	-41%[59 µM]	9%
CN(C)c1ccc(CNC(=O)c2cc3ccccn3n2)cc1	?	.	?	.	16µM*	-12%
CCOC(=O)c1cc(-c2ccccc2)n(CCC(=O)Nc2ccc(Cl)c(C(F)(F)F)c2)c1C	1%	.	-23%	.	-5%[59 µM]	46%
CCOC(=O)c1ccc(OS(=O)(=O)c2ccccc2)c(OC)c1	65%	22%	89µM*	14%	5%[59 µM]	69%
O=C(NC1CCSc2ccccc21)c1cc([N+](=O)[O-])ccc1N1CCOCC1 (centres undefined)	-29%	-6%	-21%	.	56µM*	-12%
COC(=O)c1c(-c2cccs2)csc1NC(=O)c1ccc(Br)cc1	-7%	.	-11%	.	1.6µM*	6%
O=C(Nc1ccc2nc3ccccc3nc2c1)c1ccc(Br)cc1	-1%	10%	-8%	-10%	8.9µM*	32%
CC(C)n1c(C(O)c2ccc3c(c2)OCO3)nc2ccccc21 (centres undefined)	-32%	-5%	-30%	-1%	71µM*	9%
O=c1ccc2cc3c4c(c2o1)CCCN4CCC3	15%	5%	-8%	-5%	?	73%
Oc1ccc(C2CNCc3sccc32)cc1O (centres undefined)	15%	-2%	50µM*	.	3µM*	?
Nc1ccccc1C(=O)/C=C/c1ccc2c(c1)OCO2	14µM*	?	45µM*	?	40µM*	?
COCC(=O)/C=C1\Sc2ccccc2N1C	9%	.	-16%	-20%	-21%[59 µM]	31%
O=C(N/N=C/C=C/c1ccc([N+](=O)[O-])cc1)c1cccs1	50µM*	-1%	-30%	-30%	40µM*	25%
Cc1ccc(CNC(=O)CCCC(=O)Nc2cc(C)on2)cc1	-7%	12%	16µM*	14%	.	?
Oc1ccc(/C=N/n2c(-c3ccco3)csc2=Nc2cccnc2)c(O)c1	?	-8%	-27%	45µM*	?	-7%
CN1CCC(=O)N(C(CSc2ccc(Br)cc2)c2ccccc2)CC1 (centres undefined)	.	.	-31%	0%	.	7%
COCC(=O)N1CCC[C@@]2(CCN(c3ccncc3)C2)C1	.	.	.	21%	3%[12.7 µM]	.
O=[N+]([O-])c1ccc(CN2CCC(Cc3ccccc3)CC2)cc1	50µM*	-5%	28µM*	-20%	?	?
CC1CCCCN1C(=O)c1ccc2c(c1)N(Cc1ccc(Cl)cc1)C(=O)c1ccccc1S2=O (centres undefined)	-25%	.	-19%	.	-17%[59 µM]	27%
Cc1ccc(C(=O)N2CCN(c3ccc([N+](=O)[O-])cc3-n3cccc3)CC2)cc1	?	.	?	1%	28µM*	?
SMILES	BAZ2B inh	L3MBTL1 block	JMJD2A Tudor inh	Sfp inh	G9a block	HP1b chromo inh
OC(C#CCN1CCCC1)c1ccccc1 (centres undefined)	-33%	-8%	-11%	7%	45µM*	19%
COc1ccc(OCC(=O)N/N=C/c2cccn2-c2cccc(C(=O)O)c2)cc1	79µM*	?	45µM*	.	35µM*	?
O=C(CN1CCN(c2ccc(Cl)cc2)CC1)Nc1ccc(Cl)c(C(F)(F)F)c1	-16%	.	-2%	.	8%[12.7 µM]	44%
Oc1ccc(/C=N/N(c2ccccc2)c2ccccc2)cc1O	-18%	.	56µM*	2%	-148%	?
Cc1cccc(Nc2cc(Cl)nc(SCC(=O)O)n2)c1C	.	.	.	21%	.	.
COc1ccc(C=CC(=O)c2ccc(OC)c(OC)c2O)cc1OC	.	.	50µM*	.	.	?
O=C(NNC(=S)NC(=O)c1cccc([N+](=O)[O-])c1)c1ccc(O)cc1	5%	.	-25%	?	20µM*	-17%
O=C(NNC1=NS(=O)(=O)c2ccccc21)c1ccc(Cl)cc1	-6%	4%	-11%	22%	-46%	32%
Oc1ccc(C=Nc2cccc3ncccc23)c(O)c1	11%	-8%	?	-5%	-16%[59 µM]	16%
COCCCNC(=O)C1Cc2cc(S(=O)(=O)N3CCCC3)ccc2N1C(C)=O (centres undefined)	-10%	.	?	9%	18%	2%
C/C(=N\NC(=O)c1nnn(-c2nonc2N)c1CN(C)c1ccccc1)c1ccccn1	8.9µM*	.	22µM*	10%	49%[59 µM]	35%
Cc1csc2nc(-c3cccc(NC(=O)C(C)C)c3)cn12	-10%	.	-27%	.	-5%[59 µM]	20%[57 µM]
Cc1cc(Br)ccc1OCCOCCN1CCCC1	?	-2%	25µM*	-4%	.	2%
COC(=O)c1cc2oc(C)cc2n1Cc1ccc(C)cc1	-37%	.	-23%	.	14µM*	22%
O=C(Nc1ccc(F)c(Cl)c1)N1CC=C(c2c[nH]c3ccccc23)CC1	?	.	?	.	?	-10%
O=C(c1ccco1)N1CCN(C(=O)c2cc(-c3ccncc3)nc3ccc(Br)cc23)CC1	.	.	2%	.	.	17%
COc1ccccc1C1CC(=O)Oc2cc(C)c(Cl)cc21 (centres undefined)	.	?	25%	-22%	63%	78%
Cc1ccc(C(=O)CSc2ccc(-c3ccncc3)nn2)cc1	?	.	-4%	-37%	40µM*	12%
O=c1sc(/C=N/Nc2ccccc2)c(Cl)n1Cc1ccccc1	?	-1%	-22%	50µM*	14µM*	12%
